Measured values published in PubChem BioAssay AID1851 (National Center for Advancing Translational Sciences (NCATS), 2009).
Several values for one entry are separate records, joined by “and”; a condition that tells them apart may be missing. Equal values may be shown once. Screen size: about 16,000 compounds; about 2,600 (16%) were called active. Not shown: some 20% with an inconclusive outcome. Calls follow the shape of the dose curve; as a rule, active = well fitted curve in the direction sought with a large enough effect; inconclusive = small, poorly fitted or top-dose-only effect, or effect the other way; inactive = no such curve, though single readings can be large or run the other way. Not all results are given here. A structure can be active in one record and inactive in another.

Biological target: Cytochrome P450 2D6 (Homo sapiens) (UniProt P10635)
Assay: Cytochrome panel assay with activity outcomes
Conditions: recombinant CYP, pro-luciferin dealkylation, luminescence, p450-cyp2d6; series mostly up to 57.1 µM
% is scaled to controls: 0 for no effect and ±100 for the full control effect.

Sequence of Cytochrome P450 2D6 (Homo sapiens) (P10635 whole entry, looked up): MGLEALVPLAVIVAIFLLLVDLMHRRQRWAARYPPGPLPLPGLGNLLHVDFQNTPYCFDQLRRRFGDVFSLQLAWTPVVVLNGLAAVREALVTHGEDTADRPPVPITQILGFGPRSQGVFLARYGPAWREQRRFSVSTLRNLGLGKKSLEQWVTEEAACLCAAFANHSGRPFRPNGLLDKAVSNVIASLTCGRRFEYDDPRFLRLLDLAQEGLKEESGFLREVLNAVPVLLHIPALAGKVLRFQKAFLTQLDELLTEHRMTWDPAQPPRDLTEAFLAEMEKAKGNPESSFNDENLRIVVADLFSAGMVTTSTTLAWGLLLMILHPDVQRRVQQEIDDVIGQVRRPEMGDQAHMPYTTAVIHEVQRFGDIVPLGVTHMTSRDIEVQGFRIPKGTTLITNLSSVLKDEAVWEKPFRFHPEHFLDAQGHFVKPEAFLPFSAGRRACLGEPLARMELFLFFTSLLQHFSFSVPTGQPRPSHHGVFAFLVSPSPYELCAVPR

AC50, inactive:
CCOC(=O)CN1N=C(/C=C/c2ccc(C)cc2)CCC1=O
Cc1cc(C(=O)C(=O)NC(C)C)c(C)n1-c1ccc([N+](=O)[O-])cc1
CCCCCc1nnc(NC(=O)C(=O)OCC)s1
Cc1ccc(-c2csc(N/N=C/c3ccco3)n2)cc1
Cc1cccc(C(=O)NC2CCN(C(=S)NCc3ccco3)CC2)c1
Cc1nnc(NS(=O)(=O)c2ccc(N)cc2)s1
O=C(Cn1nnc2ccccc21)N/N=C\C=C\c1ccccc1
Cc1ccc(NC(=O)CN2CCC(NC(=O)Cc3ccccc3)CC2)cc1C
Cc1sc2nc(C3CC3)nc(SCC(=O)N3CC(=O)Nc4ccccc43)c2c1C
CC(=O)c1c(N=CN(C)C)nc(C)nc1-c1ccccc1
Cc1nc2sccn2c(=O)c1Cl
COc1ccc(Oc2ncc3nc(-c4ccc(Cl)cc4)c(=O)n(C)c3n2)cc1
O=C(O)C1=CCNCC1
C/C(=C/C(=O)NCc1ccccc1)C(=O)O
NCCC(=O)O
Cc1ccccc1C(=O)NC(=S)NCC(=O)c1ccccc1
O=C(Nc1cc(-c2nc3ccccc3s2)ccc1Cl)c1ccc2c(c1)OCO2
N#CCCn1c(=O)c(CCc2ccccc2)nc2cnc(Oc3ccccc3)nc21
CCn1c(=O)[nH]c2ccccc21
COc1ccc(Cc2nnc(NC(=O)c3cccc([N+](=O)[O-])c3C)s2)cc1
Oc1ccc2oc3c(c2c1)CCCC3
Cc1ccc(S(=O)(=O)ON=C2CCN(S(=O)(=O)c3ccccc3)CC2)cc1
Cc1ccc(-n2c(SCC(=O)N3CCOCC3)nnc2-c2cccnc2)cc1
O=S(=O)(c1cccc(C(F)(F)F)c1)N1CCC(c2cc(-c3cccc4ccccc34)n[nH]2)CC1
CCCCn1nc2cc(C(=O)NCc3ccc(C(F)(F)F)cc3C(F)(F)F)ccc2c1OCC
CCOC(=O)N/N=C/c1ccc(F)cc1
CN(C)CCNC(=O)Cn1nc(-c2ccc(Cl)cc2)ccc1=O
CCn1cc(C(=O)O)c(=O)c2cnc(N3CCNCC3)nc21
CN(C)CCCO[C@H]1[C@@H]2OC(C)(C)O[C@@H]2O[C@@H]1[C@H](O)CO
OC[C@H]1NC[C@H](O)[C@@H](O)[C@H]1O
COCCn1c(=O)c(C)nc2cnc(Nc3cccc(OC)c3)nc21
Cc1cc(C)n2c(SCC(=O)N(C)C3CCS(=O)(=O)C3)nnc2n1 (centres undefined)
COC(=O)c1ccccc1-c1ccc(/C=C2\C(=O)N(c3ccccc3)N=C2c2ccccc2)o1
CCOCC(=O)Nc1c(C(=O)Nc2ccccc2OC)oc2ccccc12
COc1ccccc1NC(=O)c1cnc2n(c1=O)CCS2
CC(=O)NCCNc1ncncc1-c1ccc(N(C)C)cc1
C=CCOc1c(Br)cc(CNc2ccc(NC(=O)C(C)C)c(OC)c2)cc1OC
CCNC(=O)c1c(NC(C)=O)sc2c1CCCC2
CO[C@H]1C[C@@H](O[C@@H]2[C@H](C)[C@H](O[C@@H]3O[C@@H](C)C[C@@H](N(C)C)[C@@H]3O)[C@H](C)C[C@]3(CO3)C(=O)[C@H](C)[C@H](O)[C@H](C)[C@H](C)OC(=O)[C@@H]2C)O[C@@H](C)[C@H]1O
O=c1c(-c2ccc(Cl)cc2)nc2cnc(N3CCOCC3)nc2n1CCc1ccccc1
O=C(Nc1ccc(F)cc1F)c1cccn1-c1ncc(C(F)(F)F)cc1Cl
O=C(c1ccco1)N1CCC2(CC1)CN(c1ccc(-c3ccccc3)cc1)C2
Cc1ccc(NC(=O)N(Cc2ccco2)C(C)c2ccco2)cc1C (centres undefined)
O=C(Nc1cccc(NC(=O)N2CCN(c3ccccc3)CC2)c1)N1CCN(c2ccccc2)CC1
CCCCC1(C)OC(=O)C(=Cc2ccc(N(C)C)cc2)C(=O)O1 (centres undefined)

AC50, active:
O=C(C[n+]1cccc(NC(=O)c2ccccc2)c1)c1ccc(NC(=O)c2ccccc2)cc1 14.1 µM
CCCN(CCc1ccccc1)[C@H]1CCc2c(O)cccc2C1 0.501 µM
COc1ccccc1-c1cc(-n2ccnc2)ncn1 12.6 µM
CCN(CCO)Cc1csc2cccc(Br)c12 15.8 µM
COc1ccccc1CN1CCCC2(CCN(C(=O)c3cnccn3)CC2)C1 3.98 µM
O=C(NCc1ccc2c(c1)OCO2)C1CC(c2cccc(Br)c2)=NO1 (centres undefined) 0.891 µM
c1ccc(Nc2ncncc2-c2ccc3c(c2)OCO3)cc1 12.6 µM
COc1ccccc1CN1CC[C@@]2(CCCN(S(C)(=O)=O)C2)C1 0.316 µM
C[C@H]1C[C@@H]2[C@H]3CCC4=CC(=O)C=C[C@@]4(C)[C@@]3(Cl)[C@@H](O)C[C@]2(C)[C@]1(OC(=O)c1ccco1)C(=O)CCl 3.98 µM
CCCN(CCC)C[C@@H]1CCCCN1CCNC(=O)N1c2ccccc2C(=O)Nc2cccnc21 2.51 µM
Cc1ccc(NC(=O)c2cc(Cl)nc3ccccc23)cc1 0.178 µM
COC(=O)C1=C(C)NC(C)=C(C(=O)OCCSc2ccccc2)[C@@H]1C 25.1 µM
COCC(=O)N1CCC[C@@]2(CCN(Cc3ccccc3)C2)C1 6.31 µM
Cc1cccc(CNc2nc(-c3cccnc3)nc3ccccc23)c1 25.1 µM

AC50, inactive and 5.01 µM (active):
Cc1scc2c1N(C(=O)CN1CCN(C)CC1)c1ccccc1NC2=O

AC50, inactive and 31.6 µM (active):
CN1CCN(CC(=O)N2c3ccccc3C(=O)Nc3cccnc32)CC1

activity, negative = inhibition, inactive:
O=c1[nH]c(=O)n([C@@H]2C[C@H](O)[C@H](CO)O2)cc1I 3.14% [at 25.6 µM]
Nc1ccc(S(=O)(=O)c2ccc(NC(=O)c3cccnc3)cc2)cc1 -2.49% [at 11.4 µM]
Cn1c([N+](=O)[O-])cnc1CN1CCN(CCO)CC1 10.5% [at 11.4 µM]
